Results taken from PubChem BioAssay (Tox21).
Inconclusive results are not listed. Entries that show only a call come without a potency. The source made the active and inactive calls. Calls follow the shape of the dose curve; as a rule, active = well fitted cell-killing curve with a large enough effect in the repeat runs; inconclusive = weak or mixed curves, or effect the other way; inactive = flat fitted curve, though single readings scatter.

Experiment: cAMP Responsive Elements (CRE) small molecule antagonists, cell-based qHTS assay: qHTS cell viability counter screen (AID 2060913); also: nearly all actives have a fitted effect of over 40% in size
Conditions: CRE-bla HEK293T viability, CellTiter-Glo luminescence, 5 h; series mostly up to 92.4 µM
Procedure, shortened: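 CRE-bla HEK293T cells (2,000/well, 18 h) given compound plus NKH477 0.25 uM final for 3 h at 37C; viability counter-screen by CellTiter-Glo luminescence in same wells after 30 min.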

| SMILES | Potency | viability change, negative = cytotoxic |
| --- | --- | --- |
| CC(C)OC(=O)c1cc(C(=O)OC(C)C)cc([N+](=O)[O-])c1 | inactive |  |
| O=C(O)c1ccc[n+]([O-])c1 | inactive |  |
| CC(Cl)COP(=O)(OCC(C)Cl)OCC(C)Cl (stereo not given) | inactive |  |
| Nc1ccc(/C=C/c2ccc(N)cc2S(=O)(=O)O)c(S(=O)(=O)O)c1 |  | 3.88% [at 0.349 µM] (inactive) |
| Nc1ncnc2c1ncn2[C@@H]1O[C@H](COP(=O)(O)O)[C@@H](O)[C@H]1O | inactive |  |
| CCn1nc(C)c2c1C(=O)NCC(c1ccc(O)cc1)=N2 | inactive |  |
| O=Cc1ccc([N+](=O)[O-])cc1 | inactive |  |
| C[C@@H]1NC(=O)[C@@H](N)CNC(=O)[C@H](C2CCNC(N)=N2)NC(=O)/C(=C/NC(N)=O)NC(=O)[C@H](CNC(=O)C[C@@H](N)CCCN)NC1=O (stereo not given in full) |  | -0.0663% [at 0.349 µM] (inactive) |
| CO[C@@H]1[C@H](OC(=O)/C=C/C=C/C=C/C=C/C(=O)O)CC[C@]2(CO2)[C@H]1[C@@]1(C)O[C@@H]1CC=C(C)C | inactive |  |
| CCCCC | inactive |  |
| O=C1Cc2cc(CCN3CCN(c4nsc5ccccc45)CC3)c(Cl)cc2N1 | inactive |  |
| CC(C)(Oc1ccc(Cl)cc1)C(=O)O | inactive |  |
| CCCOC(=O)c1ccc(O)cc1 | inactive |  |
| O=Cc1ccccc1O | inactive |  |
| CCOc1ccccc1OCC1CNCCO1 (stereo not given) | inactive |  |
| COC(=O)N/N=C/c1c[n+]([O-])c2ccccc2[n+]1[O-] | inactive |  |
| CC(=O)Nc1ccc(C(=O)CCl)cc1 | inactive |  |
| CCn1ccc(NS(=O)(=O)c2ccc(N)cc2)nc1=O | inactive |  |
| CC(=O)/C(C)=C/C1C(C)=CCCC1(C)C (stereo not given) | inactive |  |
| O=CO |  | -5.83% [at 8.39 µM] (inactive) |

| SMILES | Potency | viability change, negative = cytotoxic |
| --- | --- | --- |
| Nc1ccc2cc(S(=O)(=O)O)ccc2c1 | inactive |  |
| CC1CNCC(C)O1 (stereo not given) | inactive |  |
| Cc1ccccc1N1C(=O)c2cc(S(N)(=O)=O)c(Cl)cc2NC1C (stereo not given) | inactive |  |
| N#Cc1cscn1 | inactive |  |
| NC(=O)NC1N=C([O][Al])NC1=O (stereo not given) | inactive |  |
| C=C1C[C@H]2[C@@H]3C=C(C)C4=CC(=O)CC[C@]4(C)[C@H]3CC[C@]2(C)[C@@]1(OC(C)=O)C(C)=O | inactive |  |
| CN1CCN(CCC(=O)N2c3ccccc3Sc3ccc(C(F)(F)F)cc32)CC1 | inactive |  |
| CCO[Si](CCCN)(OCC)OCC | inactive |  |
| C1N2CN3CN1CN(C2)C3 | inactive |  |
| CNC(=S)NC | inactive |  |
| CCO[C@@H]1O[C@H](C(COCc2ccccc2)OCc2ccccc2)[C@H](OCc2ccccc2)[C@H]1O (stereo not given in full) | inactive |  |
| NCCCCCC(=O)O | inactive |  |
| C[N+]1(CC2COC(c3ccccc3)(c3ccccc3)O2)CCCCC1 (stereo not given) |  | 0.835% [at 18.9 µM] (inactive) |
| Cn1c(=O)[nH]c2ncn(C)c2c1=O | inactive |  |
| C=CC(=C)CCC=C(C)C | inactive |  |
| CCOc1cc(N)c(Cl)cc1C(=O)NCC1CN(Cc2ccc(F)cc2)CCO1 (stereo not given) | inactive |  |
| C=C(C)C(=O)OCCOCCOCCOCCOC(=O)C(=C)C | inactive |  |
| Cc1ccccc1C | inactive |  |
| Nc1ccc2cc(S(=O)(=O)O)cc(O)c2c1N=Nc1ccccc1C(F)(F)F | inactive |  |
| CC(=O)OCC(=O)[C@@]1(O)CCC2C3CCC4=CC(=O)CC[C@]4(C)C3[C@@H](O)C[C@@]21C (stereo not given in full) | inactive |  |
